Measured values from PubChem BioAssay AID652054 (National Center for Advancing Translational Sciences (NCATS), 2013).
Hit rate of the full screen: of about 360,000 compounds, about 9,100 (2.5%) were called active. Not shown: some 4% with an inconclusive outcome. Cut-off read from the data, not from the text of the source: active = max response below about -50%; inconclusive = no clear call, values can overlap the other calls; inactive = above that. What follows is part of a selection rich in actives, with near analogues and random picks from the rest.

target: D(3) dopamine receptor (Homo sapiens) (UniProt P35462); assay: qHTS of D3 Dopamine Receptor Antagonist: qHTS; details: D3R cells, DiscoveRx beta-arrestin luminescence, antagonist mode; stronger effect = lower value
How it was run: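 Cells expressing the human receptor were seeded at 1500 cells/well, incubated overnight at 37 degrees C in 5% CO2, then exposed to library compounds with dopamine controls for 90 minutes at 37 degrees C before luminescent detection.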
% is set by controls: 0 for no effect and ±100 for the full control effect.

Sequence of D(3) dopamine receptor (Homo sapiens) (P35462 whole entry, looked up): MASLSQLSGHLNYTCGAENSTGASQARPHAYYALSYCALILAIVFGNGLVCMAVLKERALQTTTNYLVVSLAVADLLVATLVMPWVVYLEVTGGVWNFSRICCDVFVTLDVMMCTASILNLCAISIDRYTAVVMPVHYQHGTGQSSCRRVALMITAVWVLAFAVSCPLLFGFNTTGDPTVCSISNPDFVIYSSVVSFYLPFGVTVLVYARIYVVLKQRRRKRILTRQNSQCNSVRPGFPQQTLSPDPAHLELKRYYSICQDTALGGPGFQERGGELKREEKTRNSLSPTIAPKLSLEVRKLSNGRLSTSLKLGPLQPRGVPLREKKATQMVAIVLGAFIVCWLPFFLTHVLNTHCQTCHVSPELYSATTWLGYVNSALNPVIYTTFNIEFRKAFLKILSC

Max response, negative = inhibition, active:
COc1ccc(C(C#N)=C2C=CC(=NO)c3ccccc32)cc1 -54%
Cc1ccc(SC(CC(=O)c2ccc(C(C)(C)C)cc2)C(=O)O)cc1 (configuration not stated) -80.7%
CC(=O)NC1C(OCc2ccccc2)OC(COC(C)=O)C(OC(C)=O)C1OC(C)=O (configuration not stated) -50.8%
O=S(=O)(c1ccccc1)c1nc(-c2ccccc2)oc1NCCCN1CCOCC1 -64.3%
Oc1ccc(Br)cc1/C=N/Nc1ccccn1 -57.7%
COc1ccccc1NC(=O)C1CCN(C(=O)c2ccc(C(C)(C)C)cc2)CC1 -52%
Fc1ccc(N2CCN(Cc3cnc(Oc4ccc(Br)cc4)s3)CC2)cc1 -67.9%
O=c1ccc2c(-c3ccccc3S(=O)(=O)O)c3ccc(O)c(O)c3oc-2c1O -93.3%
CCOc1ccc(NS(=O)(=O)c2ccc(C(=O)NC3CCN(Cc4ccccc4)CC3)cc2)cc1 -68.8%
CN(C)CCNC(=O)Nc1cccc(Cl)c1Cl -70.3%
CCc1ccc(OC2(C)CCN(CCOc3ccc(C)cc3)C2)cc1 (configuration not stated) -75%
CCOc1ccc(-n2c(O)c(/C=N/Nc3nc(C)cc(C)n3)c3ccccc3c2=O)cc1 -56.4%
Cn1c(C(=O)NCCCN2CCN(c3cccc(Cl)c3)CC2)cc2c(=O)n(C)c3ccccc3c21 -103%
O=C(C[n+]1ccc2c(c1)nnn2-c1ccccc1)c1ccc(Cl)cc1 -54.4%
Cc1cccc(CN2CCN(Cc3cnn(-c4ccccc4F)c3)CC2CCO)n1 (configuration not stated) -69%
O=[N+]([O-])c1ccccc1OCCCCN1CCCCC1 -89.3%
CCN(CC)CCNc1ccc(Cl)cc1[N+](=O)[O-] -86.2%
COc1ccc(Cl)cc1NC(=O)NCC1CCN(Cc2ccccc2F)CC1 -85.7%
COc1ccc(C(=O)NNC(=O)c2cnccn2)cc1[N+](=O)[O-] -63.8%
Cc1ccc(Cc2cnc(N)s2)o1 -53.2%
Cc1ccc(Cc2cnc(NC(=O)/C(C#N)=C/c3ccc(-c4cccc([N+](=O)[O-])c4)o3)s2)cc1 -59.9%

Max response, negative = inhibition, inactive:
CCC(=O)c1ccc(OCC(=O)N(CC)CC2COc3ccccc3O2)cc1 (configuration not stated) 10.7%
NC(Cc1ccccc1)c1csc(Nc2cc(Oc3ccccc3)ncn2)n1 (configuration not stated) 9.45%
CC1(C(=O)Nc2ccc3c(c2)OCCO3)CSCC(=O)N1CCOc1ccccc1 (configuration not stated) -1.68%
O=C(CCS(=O)(=O)c1cccc2nsnc12)N1CCN(c2ccccc2F)CC1 1.65%
CCOc1cc(CNn2c(C)nnc2SCC(=O)NC(C)(C)C)ccc1OCC(=O)NC(C)(C)C 4.21%
Cc1ccc(NC(=O)c2ccc(CSc3ncnc4nc[nH]c34)cc2)c(C)c1 -9.41%
CCCCNC(=O)c1nc(C2CCN(S(=O)(=O)c3ccc(F)c(F)c3)CC2)oc1-c1cccc(C(F)(F)F)c1 7.15%
CN1CCN(C(=O)c2ccc(NC(=O)c3ccc(Br)o3)cc2)CC1 23.3%
CCc1c(-c2ccc(F)cc2)ncn1Cc1cccc(-c2ccccc2)c1 -10.3%
Cc1ccc(N(C(=O)Cc2cccs2)C2C=CS(=O)(=O)C2)cc1Cl (configuration not stated) 9.44%
COc1ccc(C(C(=O)Nc2c(C)cccc2C)N2CCN(c3ccc(C)cc3)CC2)cc1 (configuration not stated) 11.5%
Cc1ccnc(SC2CC(=O)N(c3ccccc3)C2=O)n1 (configuration not stated) -15.3%
O=C(Cc1ccc([N+](=O)[O-])cc1)N/N=C/c1ccco1 3%
Cc1c(NC(=O)c2cc(-c3ccc(Br)cc3)on2)c(=O)n(-c2ccccc2)n1C -15%
O=C(NCCOc1ccccc1)N1[C@H]2CC[C@@H]1C=C(c1ccc(F)cc1OCc1ccccc1)C2 56.5%
Cc1ccc(F)c(S(=O)(=O)NC(=O)C2(C)CCN2C(=O)CCc2cccs2)c1 (configuration not stated) -4.74%
OC(c1ccc(F)cc1)c1ncc(-c2cccc(C(F)(F)F)c2)[nH]1 (configuration not stated) 4.48%
O=C(NCCCN1CCOCC1)c1cc(-c2ccc(Cl)cc2)on1 4.36%
Cc1ccc(S(=O)(=O)N2[C@@H](Cc3ccccc3)CO[C@H]2CC(=O)OCc2ccccc2)cc1 -24.9%
NC(=S)NN=Cc1ccc(OC(=O)COc2cc(Cl)c(Cl)cc2Cl)cn1 0.559%
CCOc1ccc(CCN2C(=S)N([C@@H](CC(C)C)CN3CCC[C@@H]3CN3C(=S)NC[C@@H]3Cc3ccc(O)cc3)C[C@@H]2CC(C)C)cc1 21.8%
COc1ccc(OC)c(NC(=O)C2(C)CCN2C(=O)Cc2ccccc2)c1 (configuration not stated) 19.2%
Cc1ccc(-c2nc3c(C)cc(Br)cn3c2Cc2ccccc2)cc1 -0.352%
CC1CN(c2nc(Nc3ccccc3)nc(N)c2[N+](=O)[O-])CC(C)O1 (configuration not stated) 14.2%
CC(=O)Nc1cncc(-c2ccccc2CO)n1 10.6%
COc1ccc(-c2[nH][nH]c(=O)c2NC(=O)c2ccc([N+](=O)[O-])cc2)cc1 -25.3%
O=C(c1ccccc1Oc1ccccc1)N1CCN(c2ccc(F)cc2)CC1 11.3%
S=C(NCCc1ccccc1)N1CCn2cccc2C1c1ccncc1 (configuration not stated) 6.2%
CC(=O)Nc1cccc(-c2ccnc3c2CC(C)(C(=O)NCc2ccco2)O3)c1 (configuration not stated) -21.1%
O=C(Nc1ccc(F)cc1)c1ccc(S(=O)(=O)NCc2cccnc2)cc1 8.92%
O=C(c1ccc(N2CCCC2=O)cc1)N1CCN(c2ccc(C(F)(F)F)cc2[N+](=O)[O-])CC1 29.2%
CCOC(=O)[C@]12CCCC=C1N(CCC1=CCCCC1)C(=O)[C@H](CC(=O)N1CCOCC1)C2 -20.5%
CCOC(=O)C1C(=O)NCC1c1ccccc1 (configuration not stated) -22.2%
CC1(C(=O)NS(=O)(=O)c2ccccc2)CCN1C(=O)c1ccccc1 (configuration not stated) 10.2%
O=C(NCCNc1ccc([N+](=O)[O-])cc1Cl)c1ccccc1F -0.899%
S=c1[nH]nc(-c2ccncc2)n1/N=C/c1ccccc1Cl 38%
NC(=O)CSc1nnc(-c2cccc(S(=O)(=O)N3CCOCC3)c2)o1 -19.7%
COc1ccc(NC(=O)C[C@H]2C(=O)N(CCc3ccccc3)C[C@@H]2C)cc1 1.09%
CCOc1ccccc1NC(=O)NC1CCCCCCC1 0.28%
CCCCc1c(-c2ccc(Br)cc2)ncn1CCc1ccccc1OC 65.6%
CN(CC(=O)NC(=O)Nc1ccccc1F)Cc1ccccc1 -19.2%
Nc1nc2c(ncn2[C@@H]2O[C@H](CNS(=O)(=O)N3CCc4ccccc4C3)[C@@H](O)[C@H]2O)c(=O)[nH]1 4.77%
C[C@@H]1CN([C@H](C)CO)C(=O)CCCn2nncc2CO[C@@H]1CN(C)S(=O)(=O)c1cccc(C#N)c1 -18.1%
Cc1ccc([N+](=O)[O-])cc1S(=O)(=O)N1CCCN(C)CC1 -7.78%
O=C1c2ccccc2-c2ccccc2NC1O (configuration not stated) 0%
CC(=O)Nc1ccc(-c2ccnc3c2CC(C(=O)NC(C)C)O3)cc1 (configuration not stated) 23.5%
COc1cc(OC)cc(C2=Cc3ccccc3C(CC(=O)c3ccco3)N2c2ccc(-c3cnc(OC)nc3)cc2)c1 (configuration not stated) 41.4%
CCCS(=O)(=O)NC(=O)C1(C)CCCN(C(=O)c2cc(C)on2)C1 (configuration not stated) 2.9%
CC1(C(=O)NCc2ccc3c(c2)OCO3)CCN1C(=O)Cc1cccs1 (configuration not stated) 27.8%
COc1ccc(N2c3ccccc3CN(Cc3ccccc3)[C@@H](C)[C@H]2Cc2ccc(-c3ccccc3)cc2)cc1 9.42%
Cc1ccc(C(=O)OCC(=O)NC2CCCCCCC2)cc1C 5.37%
CNCC(O)CN1CCN(c2ccccc2OC)CC1 (configuration not stated) 4.65%
COC(=O)c1ccc(-n2cnc3ccccc32)nc1 3.06%
CCc1nnc(NC(=O)CCC(=O)NCc2ccccc2OC)s1 14.9%
O=C(NCCS(=O)(=O)N1CCN(c2ccccc2)CC1)c1cc(=O)c2ccccc2o1 9.87%
FC(F)(F)c1nc(-c2ccccc2)ncc1-c1nnnn1-c1ccccc1 16.8%
O=C(NCCN1CCOCC1)c1ccc2c(c1)N(Cc1cccc(Cl)c1)C(=O)c1ccccc1S2(=O)=O -29.4%
Cc1ccc(S(=O)(=O)N2C[C@H]3n4c(=O)ccc(=O)n4C[C@H](OC(=O)NC4CCCC4)[C@@]3(O)C2)cc1 10.7%
COc1ccc(-c2[nH]nc3c2C(c2ccncc2)C(C#N)=C(N)O3)cc1 (configuration not stated) -18.7%
CCOC(=O)[C@H]1Nc2ccc(Cl)cc2[C@@H]2[C@H]1C1CC(c3ccccc31)N2C(=O)OCc1ccccc1 (some centres not stated) -1.57%
Cc1ccc(-c2cnc(C(O)c3cc(Cl)cc(Cl)c3)[nH]2)cc1 (configuration not stated) 17.6%
OCCC1CN(Cc2ccccc2-c2ccco2)CCN1Cc1ccsc1 (configuration not stated) -16.3%
O=C(COc1cc2oc(=O)c3c(c2cc1Cl)CCC3)NCCCN1CCOCC1 -19%
C[C@H]1CN([C@@H](C)CO)C(=O)CCCn2nncc2CO[C@@H]1CN(C)Cc1ccc(Oc2ccccc2)cc1 -10.5%
CCC1(c2ccccc2)NC(=O)N(CC(=O)c2ccc3c(c2)OCO3)C1=O (configuration not stated) 4.79%
COc1ccc(NC(=O)c2ccc(C#CC(C)(C)O)cc2)cc1 -1.8%
CCc1nc2ccc(C(=O)NCCNC(C)=O)cn2c1N(CC)Cc1cccc(Br)c1 48.8%
COC(=O)Cn1c2ccc(C)cc2c2nc(C)sc21 -14.2%
COC(=O)CCCCC1=CCC2C(=O)C=C(O)C2C1 (configuration not stated) 0%
O=Nc1c(O)cc(O)c2ccccc12 9%
Cc1cc(C(=O)N2CCCC2(C)C(=O)O)c(C)o1 (configuration not stated) 16.6%
